Reference: PubChem BioAssay (NCI)
The panel holds about 83,000 compounds, 20% with a hit somewhere; the sample as a whole holds those more often.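 Growth was measured after 48 h exposure to one concentration of compound in 96-well plates. Values under 10 count as active.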 Activity calls are given as the source filed them.

Legend:
Test in all cases: NCI-60 one-dose screen, 48 h (100 = growth as untreated, 0 = no growth, -100 = all killed)
Settings in all cases: 10 µM
[1] = tested on: HCT-15 colon
[2] = tested on: HT29 colon
[3] = tested on: SNB-75 CNS
[4] = tested on: SNB-19 CNS
[5] = tested on: U251 CNS
[6] = tested on: PC-3 prostate
[7] = tested on: SK-MEL-5 melanoma
[8] = tested on: UACC-62 melanoma
[9] = tested on: LOX IMVI melanoma
[10] = tested on: SK-MEL-28 melanoma

Measured: growth

O=C(CCCCCCC(=O)Nc1ccccc1)NO
active: [2] 7.15% | [5] -20.1% | [7] -54.4% | [8] -42.8% | [9] -3.4% | [10] 5.94%
inactive: [1] 33.9% | [3] 18% | [4] 25% | [6] 10.4%

C[C@]12CCC3c4ccc(O)cc4C[C@@H](CCCCCCCCCS(=O)CCCC(F)(F)C(F)(F)F)C3C1CC[C@@H]2O (some centres undefined)
inactive: [1] 71.6% | [2] 72.1% | [3] 64.4% | [4] 89.8% | [5] 68.3% | [6] 52.5% | [7] 76% | [8] 83.3% | [9] 90.1% | [10] 97.1%

Cc1cc(Cl)ccc1Nc1nc(C(F)(F)F)ccc1C(=O)N/N=C/c1cccc(O)c1
active: [7] -52.1%
inactive: [1] 23% | [2] 23.7% | [3] 28.9% | [4] 63.5% | [5] 30.5% | [6] 29.7% | [8] 38.7% | [10] 52.4%

CNC(=O)c1cc(Oc2ccc3c(c2)sc2nc(-c4ccc(N)cc4)cn23)ccn1
active: [2] 0.705% | [7] -0.651%
inactive: [1] 11% | [3] 38.4% | [4] 32.1% | [5] 11.5% | [6] 29.2% | [8] 41.9% | [9] 22.7% | [10] 66.1%

O=C(N/N=C/c1c(Cl)cccc1Cl)c1ccccc1Nc1cccc(C(F)(F)F)c1
inactive: [1] 88.5% | [2] 103% | [3] 105% | [4] 97% | [5] 89.9% | [6] 89.9% | [7] 72.9% | [8] 87.1% | [9] 76.3% | [10] 99.5%

COc1ccc(-c2cc(-c3ccccc3)nc(SCCCC(=O)NO)n2)cc1
inactive: [1] 10.8% | [4] 10.6% | [10] 19.2%
active: [2] 5.87% | [3] -20.1% | [5] -24.5% | [6] 9.65% | [7] -57.8% | [8] -65.9%

CCOC(=O)c1cc(C(=O)c2cc(OC)c(OC)c(OC)c2)n2ncc3ccccc3c12
inactive: [1] 58.5% | [2] 29.6% | [3] 79.5% | [4] 88.2% | [5] 81% | [6] 54.6% | [7] 34.5% | [8] 70.2% | [9] 66.3% | [10] 90.9%

CC(C)=CCC/C(C)=C/CC/C(C)=C/CC/C=C(\C)CC/C=C(\C)CCC(=O)Nc1ccn(C2OC(CO)C(O)C2(F)F)c(=O)n1 (centres undefined)
active: [3] 4.15% | [7] -63.4% | [9] 5.76%
inactive: [1] 50.9% | [2] 36.2% | [4] 23.4% | [5] 20.5% | [6] 37.2% | [8] 22% | [10] 60%

COc1ccc(-c2nnc(SCC(=O)Nc3ccc(C(=O)/C=C/c4ccccc4)cc3)n2-c2ccccc2)cc1OC
inactive: [1] 86.5% | [2] 60.3% | [3] 84.2% | [4] 83.3% | [5] 79.5% | [6] 69.5% | [7] 83.1% | [8] 81.1% | [10] 89.3%

CCN(CC)CCCC(Nc1c2ccc(Cl)cc2nc2ccc(OC)cc12)c1ccc(F)cc1 (centres undefined)
inactive: [3] 93.3% | [4] 45.7% | [6] 73% | [8] 109%
active: [1] 1.06% | [2] 5.7% | [5] -29% | [7] -95.7% | [9] -73.2% | [10] -83.5%

O=C(CNc1nnc(-c2cccnc2SCc2ccccc2)s1)Nc1nc(Cl)cc(Cl)n1
inactive: [1] 108% | [2] 123% | [3] 74.1% | [4] 103% | [5] 119% | [6] 112% | [7] 113% | [8] 108% | [9] 105% | [10] 110%

O=C1/C(=C/c2ccc3c(c2)OCO3)SC(=S)N1C1c2ccccc2Oc2ccccc21
inactive: [1] 93% | [2] 117% | [3] 89.2% | [4] 96.8% | [5] 113% | [6] 93.1% | [7] 97.2% | [9] 89.1% | [10] 96.3%

CC(CN(C)C)Oc1ccc(OC(C)CN(C)C)c2c1C(=O)c1ccccc1C2=O (centres undefined)
inactive: [1] 88.2% | [2] 20.8% | [3] 54.9% | [4] 37.2% | [5] 30.1% | [6] 38.3% | [8] 68% | [9] 27.4% | [10] 96%

CC[C@@H](C(=O)[C@H](C)[C@H](O)[C@@H](C)[C@H]1O[C@H]([C@@H](CC)C(=O)O)CC[C@H]1C)C1O[C@]2(C=C[C@@H](O)[C@]3(CC[C@@](C)([C@H]4CC[C@](O)(CC)[C@H](C)O4)O3)O2)[C@H](C)C[C@@H]1C (some centres undefined)
active: [3] -12.7% | [4] -13.3% | [8] -92.2% | [10] -93%
inactive: [1] 25.7% | [2] 26.1% | [5] 14.2% | [6] 27.5% | [9] 29.3%
